PubChem BioAssay AID1053205 (Broad Institute, 2014)
Potency and affinity values are given separately. Records with an inconclusive call do not appear.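 Rule for the calls: active = compounds lowering the FRET ratio whose fitted half-maximal concentration is at most twice their top tested dose; inconclusive = flat partial drop between 30 and 70 percent, or bad fit; inactive = the rest.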

target: Voltage-dependent L-type calcium channel subunit alpha-1D (Homo sapiens) (UniProt Q01668); assay: disruptors of CaV1.3 IQ/ICDI domain association – cell-based, HEK293, YFP-IQ/CFP-ICDI FRET, cherry-picks, dose response (AID 1053205); settings: HEK293 YFP-IQ/CFP-ICDI FRET ratio, 10 min; series mostly up to 35 µM; FRET change, negative = inhibition: at the top concentration;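 note: 0% = median of neutral control wells and -100% = median of positive control wells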
Sequence (Q01668 whole entry, looked up, the tested form may be a part): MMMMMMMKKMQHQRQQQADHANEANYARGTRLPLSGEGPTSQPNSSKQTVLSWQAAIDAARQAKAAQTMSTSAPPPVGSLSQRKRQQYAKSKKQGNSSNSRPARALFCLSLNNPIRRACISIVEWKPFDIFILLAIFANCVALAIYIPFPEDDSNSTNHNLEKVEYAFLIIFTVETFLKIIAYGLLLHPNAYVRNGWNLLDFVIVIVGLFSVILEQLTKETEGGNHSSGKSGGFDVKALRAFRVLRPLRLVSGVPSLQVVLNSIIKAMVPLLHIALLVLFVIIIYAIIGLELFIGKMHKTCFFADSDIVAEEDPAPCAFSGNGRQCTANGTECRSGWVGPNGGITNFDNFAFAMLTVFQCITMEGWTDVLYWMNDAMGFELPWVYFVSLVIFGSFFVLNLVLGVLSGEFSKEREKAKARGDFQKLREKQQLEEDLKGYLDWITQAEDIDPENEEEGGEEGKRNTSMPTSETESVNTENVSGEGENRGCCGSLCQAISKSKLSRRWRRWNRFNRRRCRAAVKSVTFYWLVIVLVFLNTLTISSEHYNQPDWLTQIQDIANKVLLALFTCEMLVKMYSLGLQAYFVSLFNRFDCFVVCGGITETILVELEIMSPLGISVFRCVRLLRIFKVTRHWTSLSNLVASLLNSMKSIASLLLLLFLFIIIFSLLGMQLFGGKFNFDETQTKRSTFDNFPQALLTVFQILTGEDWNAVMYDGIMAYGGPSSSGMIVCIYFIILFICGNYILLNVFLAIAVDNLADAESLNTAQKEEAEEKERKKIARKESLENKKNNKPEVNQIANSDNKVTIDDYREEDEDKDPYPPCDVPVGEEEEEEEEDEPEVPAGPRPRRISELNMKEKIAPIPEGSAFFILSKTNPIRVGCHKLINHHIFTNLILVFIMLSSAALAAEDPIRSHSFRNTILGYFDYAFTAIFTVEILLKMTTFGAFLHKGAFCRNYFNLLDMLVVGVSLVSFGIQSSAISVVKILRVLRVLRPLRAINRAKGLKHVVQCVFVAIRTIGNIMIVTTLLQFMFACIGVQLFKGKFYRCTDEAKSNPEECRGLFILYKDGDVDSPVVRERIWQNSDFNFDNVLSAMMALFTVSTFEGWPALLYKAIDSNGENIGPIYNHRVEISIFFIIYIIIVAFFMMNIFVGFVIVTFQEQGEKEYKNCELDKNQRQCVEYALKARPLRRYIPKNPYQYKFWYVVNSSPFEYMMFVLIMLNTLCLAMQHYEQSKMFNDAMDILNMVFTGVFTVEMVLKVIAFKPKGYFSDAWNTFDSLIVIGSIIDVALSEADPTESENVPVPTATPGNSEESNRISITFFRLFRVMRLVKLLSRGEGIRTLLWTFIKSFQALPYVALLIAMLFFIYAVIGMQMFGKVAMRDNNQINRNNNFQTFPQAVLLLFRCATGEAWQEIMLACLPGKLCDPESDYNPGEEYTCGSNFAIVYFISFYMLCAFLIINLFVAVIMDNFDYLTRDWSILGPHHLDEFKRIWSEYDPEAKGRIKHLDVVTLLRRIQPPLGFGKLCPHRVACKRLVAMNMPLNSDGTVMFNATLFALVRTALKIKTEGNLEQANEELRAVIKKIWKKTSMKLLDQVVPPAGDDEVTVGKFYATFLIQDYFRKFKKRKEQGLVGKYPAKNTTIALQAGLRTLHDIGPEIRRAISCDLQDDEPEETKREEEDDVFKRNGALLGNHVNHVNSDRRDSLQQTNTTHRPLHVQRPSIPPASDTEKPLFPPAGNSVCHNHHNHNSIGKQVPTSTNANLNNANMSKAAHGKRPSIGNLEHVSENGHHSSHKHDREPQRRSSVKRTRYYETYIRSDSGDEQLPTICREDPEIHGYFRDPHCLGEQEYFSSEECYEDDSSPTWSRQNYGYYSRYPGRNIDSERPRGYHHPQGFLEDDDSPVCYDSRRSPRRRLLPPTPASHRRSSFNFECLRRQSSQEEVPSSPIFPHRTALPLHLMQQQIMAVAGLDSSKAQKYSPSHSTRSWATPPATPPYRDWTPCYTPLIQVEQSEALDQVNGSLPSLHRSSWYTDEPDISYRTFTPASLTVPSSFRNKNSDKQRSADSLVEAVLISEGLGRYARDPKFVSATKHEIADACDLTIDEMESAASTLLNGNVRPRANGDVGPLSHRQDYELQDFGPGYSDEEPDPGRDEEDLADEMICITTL

FRET change, negative = inhibition, inactive:
CCOc1ccc2nc(NCCCNS(=O)(=O)c3ccc(C)cc3)c(C#N)cc2c1 492%
CC1=C(C(=O)N2CCN(c3cc(C)ccc3C)CC2)C2(CCCCC2)OC1=O 9.6%
Cc1ccc(O)c(NC(=S)NC(=O)COc2ccc(Br)cc2)c1 -15.2%
CCOC(=O)c1oc2c(CN3CCN(CCO)CC3)c(O)c(CC)cc2c(=O)c1-c1nc2ccccc2s1 38.5%
Clc1cccc(CN2CCN(Cc3nc(CCc4ccccc4)no3)CC2)c1 -34.4%
CCN1/C(=C/c2sc(-c3ccccc3C)c[n+]2C)Sc2ccccc21 148% [at 8 µM]
CCc1nnc(NC(=O)c2ccc(-c3ccccc3F)o2)s1 7.19%
Fc1ccc(-c2nc3ccccn3c2NCc2ccc3c(c2)OCO3)cc1 71.1% [at 16 µM]
CCOC(=O)c1c(C)n(C)c2ccc(OCC(O)CN3CCC(C)CC3)cc12 (centres undefined) 10.5%
CNNC(=S)NC1CC2CC1C1C=CCC21 (centres undefined) 4.34%
CCCCN(CCCC)CC(O)Cn1c2ccccc2c(=O)c2ccccc21 (centres undefined) 175%
COc1ccc(C2CC(c3ccccc3)=NN2c2ccc(C(N)=O)cc2)cc1 (centres undefined) -13.1%
CN1CCN(c2nc3ccccn3c(=O)c2/C=C(\C#N)S(=O)(=O)c2ccccc2)CC1 37.4%
Cc1cc(=O)oc2cc(OC(=O)c3cncc(Br)c3)ccc12 -2.73%
Cc1ccc(C(=O)OCC(=O)Nc2c(C)nn(-c3ccccc3)c2C)c(O)c1 15.9%
CCOC(=O)C1=CN(CC2CCCO2)C=C(C(=O)OCC)C1c1ccccc1C(F)(F)F (centres undefined) 156%
Cc1c(C(=O)NCc2ccc3c(c2)OCCO3)sc(=O)n1Cc1ccccc1F 16.7%
CCOc1ccc(NC(=O)CN(C)C(=O)CCCNC(=O)c2ccc(Cl)cc2)cc1OCC 6.84%
COCCNC(=S)N/N=C/c1ccc(-c2ccc([N+](=O)[O-])cc2)o1 399%
